Our source for the Inhibition values is ChEMBL document CHEMBL1157539, “Thousands of chemical starting points for antimalarial lead identification” (Nature, 2010).

Holding throughout (format): functional
In assay [1] the test system is Plasmodium falciparum. The assay is described as follows: GSK_TCMDC: Inhibition of Plasmodium falciparum 3D7 in whole red blood cells, using parasite LDH activity as an index of growth. Test compounds present at 2uM.
Assay [2] has as its system Plasmodium falciparum. The assay is described as follows: GSK_TCMDC: Inhibition of Plasmodium falciparum Dd2 in whole red blood cells, using parasite LDH activity as an index of growth. Test compounds present at 2uM.
The test system of the next assay is HepG2. The assay is described as follows: GSK_TCMDC: Percent inhibition of human HepG2 cell line. Test compounds present at 10uM.

`CCC(C)NC(=O)Nc1cccc(-c2cccc(-c3nc4cccc(C)c4[nH]3)c2)c1` (stereo not drawn): the Inhibition was determined as 100% in the assay with Plasmodium falciparum [1], 27% with Plasmodium falciparum [2] and 3% with HepG2.
`COc1ccc(CNC2CCN(C)CC2)cc1-c1ccc(S(=O)(=O)NCC2CCCO2)s1.O=C(O)C(F)(F)F` (stereo not drawn): the values for the Inhibition in the assay on Plasmodium falciparum [1], in the assay with Plasmodium falciparum [2] and with HepG2 were 95%, 18% and 18%, respectively.
As to `CCN1CCC(NCc2ccc(-c3ccc(Cl)s3)cc2)CC1`, the Inhibition turned out to be 96% with Plasmodium falciparum [1], 23% with Plasmodium falciparum [2] and 42% in the assay with HepG2.
In the same order, the values of `O=C(Cc1ccccc1)NC(c1ccccc1)c1ccc2cccnc2c1O` (stereo not drawn) are 89%, 61% and 49%.
For `O=C(Nc1ccc(CN2CCN(S(=O)(=O)c3cccc(Cl)c3)CC2)cc1)c1cccs1.O=C(O)C(F)(F)F`, in that order: 84%, 41% and 9%.
In the same order, the values of `COc1cc(NCCCNC(=O)c2cc3c(Cl)cc(Cl)cc3[nH]2)nc2ccccc12` are 100%, 100% and 96%.
Take `COc1ccc(CCNCCCCCCNCCc2ccc(-c3ccccc3)cc2)cc1OC.Cl`: the results for the Inhibition in the assay with Plasmodium falciparum [1], with Plasmodium falciparum [2] and in the assay on HepG2 were 99%, 35% and 100%, respectively.
With `CSc1ccc(NC(=O)Nc2cc(C)nc3ccccc23)cc1`, the Inhibition in the assay with Plasmodium falciparum [1] is 100%; in the assay with Plasmodium falciparum [2], 23%; in the assay with HepG2, 7%.
In the same order, the values of `COc1c(C)[nH]c(C)c(-c2ccc(Oc3cccc(C(F)(F)F)c3)cc2)c1=O` are 98%, 96% and 40%.
In the same order, the values of `O=C(Nc1cccc(CN2CCCN(Cc3ncc[nH]3)CC2)c1)c1ccc(-c2ccccc2)cc1.O=C(O)C(F)(F)F` are 100%, 56% and 23%.
For `CCNc1cc(C(=O)N[C@@H](Cc2ccccc2)[C@H](O)CNCCC(C)c2ccccc2)cc(N2CCCC2=O)c1.O=C(O)C(F)(F)F` (stereo partly drawn), in that order: 99%, 95% and 0%.

As usually defined, the Inhibition is the share of the control response that was lost under treatment. Lower therefore signals a response near the control.
